# In the library only some 11% were active in any assay of this set; here they are far more common.
# PNC inhibitor: inhibitors of perinucleolar compartment assembly; PC3M PTB-GFP, PNC prevalence imaging, 16 h; stronger effect = lower value; AID 2417; activity change (PNC), negative = inhibition, % at 10 µM; 140,000 compounds, 3.1% hits;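 active = readout at or below -70, meaning at least 70% loss of cells showing the perinucleolar compartment, a nuclear body marking cancer cells; inconclusive = readout between -30 and a set limit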
#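 Read-out is percentage of cells bearing a perinucleolar compartment, from automated 20x imaging of fixed, Hoechst-stained PC3M PTB-GFP cells. Cells were seeded 4 h, then exposed 16 h to compound (23 nl of library stock) in duplicate plates.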
# IMPase inh: IMPase inhibition in cells; 120,000 tested, under 10 active; CHO-M1 cells, IP1 accumulation, HTRF TR-FRET ratio; inhibition (IP1 accumulation), % at 46.1 µM; active = well fitted curve in the direction sought with a large enough effect in the signal ratio, not every such curve was filed as active; inconclusive = small, poorly fitted or top-dose-only effect, or a change in a side signal; inactive = no such curve, though single readings can be large or run the other way; the % refers to the signal ratio;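 note: cells stimulated with carbachol in lithium chloride buffer; higher means more IMPase inhibition seen as more IP1 and lower FRET ratio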
#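 The IP-One HTRF competitive assay in carbachol-stimulated CHO-M1 cells quantifies cellular IP1. Compounds spanned up to 46 uM final, and activity is expressed as AC50 from concentration-response fits of the ratio and donor data.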
# ALDH1A1 block: inhibitors of human aldehyde dehydrogenase 1A1; Purified ALDH1A1, NADH fluorescence, propionaldehyde substrate; AID 1030; 220,000 compounds, 7.3% hits; Potency, µM (top dose mostly 75.3 µM), hits mostly inhibitors
# Target sequence (P00352 whole entry, looked up): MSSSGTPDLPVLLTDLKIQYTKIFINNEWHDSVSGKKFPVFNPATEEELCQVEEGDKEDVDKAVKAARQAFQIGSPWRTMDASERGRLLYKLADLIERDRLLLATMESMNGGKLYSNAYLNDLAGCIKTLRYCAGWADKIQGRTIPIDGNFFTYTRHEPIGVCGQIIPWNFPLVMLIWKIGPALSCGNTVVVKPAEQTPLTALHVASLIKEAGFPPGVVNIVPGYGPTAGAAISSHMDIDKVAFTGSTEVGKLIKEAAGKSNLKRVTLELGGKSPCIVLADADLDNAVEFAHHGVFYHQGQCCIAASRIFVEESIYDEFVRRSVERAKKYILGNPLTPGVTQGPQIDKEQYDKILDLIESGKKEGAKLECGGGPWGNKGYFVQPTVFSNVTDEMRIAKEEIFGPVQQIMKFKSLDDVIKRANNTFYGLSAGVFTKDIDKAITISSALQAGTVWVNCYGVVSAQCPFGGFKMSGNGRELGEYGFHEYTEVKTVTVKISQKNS
# IMPase Li inh: IMPase inhibition in cells with lithium potentiation. CHO-M1 cells, IP1 TR-FRET (IP-One), carbachol + lithium. Potency, µM (series often up to 59.4 µM), usual class: inhibitors. 210,000 compounds, 0.35% hits. AID 1457; active = well fitted curve in the direction sought with a large enough effect; inconclusive = small, poorly fitted or top-dose-only effect, or another doubt; inactive = no such curve, though single readings can be large; an effect the other way counts as inactive or inconclusive;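 note: IP1 builds up when IMPase is blocked and the TR-FRET signal falls; nearly all actives have a fitted effect of over 50% in size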
#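 CHO-M1, 2000 cells/well, 16–30 h culture; cpd + low Li+, 30 min 37C; lysis with d2-IP1/Eu-anti-IP1 Ab, 10 min RT; TR-FRET 665/620 ratio and 620 channel; AC50 via Hill.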
# ALOX12 inhib: 12-hLO (ALOX12) enzyme inhibition | purified 12-hLO, xylenol orange hydroperoxide absorbance | AID 1452 | P18054 | 150,000 compounds, 0.12% hits | Potency, µM (highest dose often 57.1 µM), most hits filed as inhibitors; active = well fitted curve in the direction sought with a large enough effect; inconclusive = small, poorly fitted or top-dose-only effect, or another doubt; inactive = no such curve, though single readings can be large; an effect the other way counts as inactive or inconclusive; note: nearly all actives have a fitted effect of over 55% in size
#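 Hydroperoxide formation by human 12-lipoxygenase from 40 uM arachidonic acid was followed colorimetrically via ferric-xylenol orange complex, using the 573/405 nm absorbance ratio. Enzyme concentration was 150 nM, with 30 min reaction at room temperature.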
# HPGD block: HPGD (human) dehydrogenase inhibition. purified HPGD, NADH fluorescence kinetic, PGE2 substrate. Potency, µM, hits mostly inhibitors. 150,000 compounds, 4.3% hits
#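 20 nM HPGD preincubated 15 min at room temperature with compound in 50 mM Tris-HCl pH 8, 0.01% Tween 20. Started with 1 mM NAD+ and 30 uM prostaglandin E2; NADH fluorescence (360/450 nm) read 5 times over 30-s intervals, last minus first.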
# A number is an active result; 0 = inactive; ? = inconclusive; - = not tested or not shown; [ ] = remark or other dose. Unless noted, calls come from the whole dose curve; as a rule, active = well fitted inhibition curve with a large enough effect (not every such curve was filed as active); inconclusive = small, poorly fitted or top-dose-only effect, or another doubt; inactive = no such curve, though single readings can be large or run the other way.
SMILES,PNC inhibitor,IMPase inh,ALDH1A1 block,IMPase Li inh,ALOX12 inhib,HPGD block
CCC(C)Nc1ccc(NC(C)CC)cc1 (configuration not stated),-,-,8.91µM,0,0,0
CCN(CC)c1ccc(/C=C2/C(=O)N(c3ccc([N+](=O)[O-])cc3)N=C2N2CCOCC2)cc1,?,0,4.5µM,0,0,0
Cc1ccn2cc(CCNC(=O)Cc3cccs3)nc2c1,-,-,?,0,-,-
COc1ccc(NS(=O)(=O)c2ccc(SC)cc2)cc1,0,0,0.16µM,0,0,0
Cc1ccccc1Cn1c(CN2CCc3ccccc3C2)nc2c1c(=O)n(C)c(=O)n2C,0,0,32µM,0,0,0
CN1CCCN(C)C1c1cc([N+](=O)[O-])ccc1O,-,-,0[13.5 µM],0,0[11.4 µM],0
Cc1ccc(S(=O)(=O)Oc2cccc(/C=N/n3cnnc3)c2)cc1,0,-,0.891µM,0,0,?
Cc1cccc(NC(=O)Cc2coc3ccc4ccccc4c23)n1,0,0,0,0,0,15.8µM
Brc1ccc2c(c1)C(C1=NCCN1)c1ccccc1CS2 (configuration not stated),-109.0,-,0,0,0,0
COc1ccc(C(C)=O)cc1COC(=O)CNC(=O)c1ccccc1F,?,0,7.08µM,0,0,?
O=C(CSc1ccccc1C(=O)O)NC1CCCCCCC1,0,0,?,0,0,0
CCC(Oc1ccccc1)C(=O)Nc1nnc(C(F)(F)F)s1 (configuration not stated),?,0,0,0,0,0
COc1ccc(-c2ccc(C(=O)O)c(=O)[nH]2)cc1,-,-,?,3.2µM,-,-
O=C(NC(=S)Nc1ccc(Oc2ccc(Cl)cc2)cc1)c1ccccc1,0,0,8.91µM,0,12.6µM,0
Cn1c(SCc2ccc(C(=O)Nc3nccs3)cc2)nnc1-c1ccccc1,0,0,?,0,0,14.1µM
CCN(CC)C(=O)CSc1ncnc2c1nnn2-c1ccc(F)cc1,0,0,?,0,0,0
CC(C)Cn1c(Br)nc2c1c(=O)n(CCC#N)c(=O)n2C,-123.3,0,0,0,0,17.8µM
CC(C)(C)NC[C@H](O)c1cc(O)cc(O)c1,-,0,0,0,0,0
CCOC(=O)C(CC)Sc1nc2c(c(=O)[nH]c(=O)n2C)n1CCc1ccccc1 (configuration not stated),0,0,11µM,0,0,22µM
Cc1cc(C)n2c(SCC(=O)N(C)C3CCCCC3)nnc2n1,-,-,0,0,-,-
CCOC(=O)CN1C(=O)N[C@@H](c2ccccc2)C(C(C)=O)=C1C,0,-,0,0,0,0
Cc1sc2nc(SCC(=O)NCc3ccco3)[nH]c(=O)c2c1C,0,0,0,0,0,7.9µM
CC(=O)Oc1ccc(N(C(C)=O)S(=O)(=O)c2cccs2)c2ccccc12,-82,0,5µM,0,0,0
Cc1ccc(C)n1-c1ccc(N2CCOCC2)cc1,0,0,7.1µM,0,0,0
O=C(NC(=S)Nc1ccc(S(=O)(=O)Nc2nccs2)cc1)c1ccccc1,?,-,32µM,0,0,0
SMILES,PNC inhibitor,IMPase inh,ALDH1A1 block,IMPase Li inh,ALOX12 inhib,HPGD block
COc1cc(-c2nnc(-c3ccccc3)o2)cc(OC)c1OC,0,?,?,0,0,?
NCCC[C@@H](CC(=O)N[C@@H]1CCNC[C@H]1C(=O)N[C@H](CC(=O)N[C@@H](CCC(=O)O)CC(=O)O)Cc1ccccc1)NC(=O)C[C@H](Cc1ccccc1)NC(=O)[C@@H]1CCCC[C@H]1N,-,-,0,0,0,0
COc1cc(Cl)c(C)cc1NC(=O)COC(=O)c1cc[n+]([O-])cc1,-,-,16µM,0,-,-
CC(C)[C@H](NC(=O)NC1CCCC1)C(=O)O,0,0,0,0,0,0
COc1ccc(S(=O)(=O)N(CCc2ccccc2)CC(=O)Nc2cccc(OC)c2)cc1,-,0,-,-,-,-
NC(N)=N[C@H](CCC(=O)O)C(=O)O,-,0,-,-,0,-
O=C(/C=C/c1ccncc1)c1ccc2c(c1)OCCO2,-,-,0.89µM,0,-,-
CCOC(=O)c1ccc(NC(=O)CN2C(=O)CCC2=O)cc1,0,?,0,0,0,0
CC(=O)N(C(C)=O)N1C(=O)C2C3c4ccccc4C(c4ccccc43)C2C1=O (configuration not stated),-,-,0,0,-,-
CCCCCOc1ccc(C2c3c(oc4ccccc4c3=O)C(=O)N2c2nc(C)c(C)s2)cc1OCC (configuration not stated),-,0,-,-,-,-
Cc1ccc(N2C(S)=C(C#N)C(=O)NC2c2cccs2)cc1 (configuration not stated),-114,-,0,0,?,22µM

# From PubChem
